Data reported in PubChem BioAssay (NCI).
Compounds without any hit were thinned out: in the full panel of roughly 83,000, 20% have a hit.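 Testing used 96-well plates and a 48-hour single-concentration exposure. Example: -40 means 40% of the starting cells died.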 Calls of active or inactive are those of the source.

Each molecule was assayed on EKVX NSCLC (assay: NCI-60 one-dose screen, 48 h (100 = growth as untreated, 0 = no growth, -100 = all killed)). Conditions: 10 µM unless noted.
Experimental: Growth inhibition of the EKVX human Non-Small Cell Lung tumor cell line is measured as a screen for anti-cancer activity. Cells are grown in 96 well plates and exposed to the test compound for 48 hours. Compounds are tested at a single concentration, which is 10^-5 M for most compounds. The reported endpoint is percent growth (GI% or GIPRCNT), where numbers from 0 - 100% represent growth inhibition, and numbers from -100% - 0 represent cell death. For example, a value of 40 represents 60% growth inhibition. A value of 0 means no net growth occurred over the course of the experiment. A value of -40 indicates 40% of cells at the beginning of the experiment died by the end of the experiment. A value of -100 means all cells are dead at the end of the experiment.
NCI-60 Human Tumor Cell Lines Screen was performed using the standard one-dose NCI protocol, which is described in more detail at https://dtp.cancer.gov/discovery_development/nci-60/default.htm.
Compounds with GIPRCNT values below 10 were considered active. Activity score was based on GIPRCNT using the following formula: […]
Score is 0 for GIPRCNT values of 100 or above, 50 for GIPRCNT values of 0, and 100 for GIPRCNT values of -100.
With CCCCCCC/C(=N\N=C(N)N)c1ccc(O)cc1 the growth was 55.1% (inactive).
For CCC(C)(C)C(=O)O[C@H]1C[C@@H](C)C=C2C=C[C@H](C)[C@H](CC[C@@H]3C[C@@H](O)CC(=O)O3)[C@H]21, the growth was 51.7% (inactive).
In the case of OC(CCC(O)(c1ccccc1)c1ccccc1)(c1ccccc1)c1ccccc1, the growth is reported as 58.8% (inactive).
For O=C1Nc2ccccc2C12Nc1cc(Cl)ccc1S2 (stereo not given), the growth was 74% (inactive).
For CC1=CSC2=NCCN12, the growth was 103% (inactive).
With COc1ccccc1[C@H]1c2[nH]c3ccccc3c2C[C@H]2C(=O)N(CCCCCCC(=O)NO)CC(=O)N12 the growth was 74.7% (inactive).
CCn1c2ccccc2c2ccc(C(C)=O)cc21 was tested, and the growth was 99.2% (inactive).
Cn1cc(-c2csc(-c3c[nH]c4ncccc34)n2)c2cc(F)cnc21 was tested, and the growth was 51.9% (inactive).
With COc1ccc2c(c1)C(=O)c1c-2c(=O)n(CCCCCCC(=O)NO)c2ccccc12 the growth was 31.3% (inactive).
For CC(=O)Oc1ccc(C23c4ccccc4C2(OC(C)=O)c2cc(OC(C)=O)ccc23)cc1 (stereo not given), the growth was 69.4% (inactive).
In the case of NC(=O)c1ccccc1NC(=O)c1ccccc1Cl, the growth is reported as 103% (inactive).
In the case of COC(=O)[C@]1(CCSC)N[C@H](c2cn(-c3ccccc3)nc2C)[C@@H]2C(=O)N(c3ccc(C)cc3)C(=O)[C@@H]21, the growth is reported as 106% (inactive).
In the case of O=C1c2ccccc2C(=O)c2c1cccc2-n1nnc2ccccc21, the growth is reported as 112% (inactive).
For Clc1ccc(-c2nc(-c3cccs3)no2)c(Cl)c1, the growth was 72.6% (inactive).
With CC12CCCCC1C(C(N)=O)C(=O)O2 (stereo not given) the growth was 123% (inactive).
c1cnc2ccc3ncccc3c2c1 was tested, and the growth was 101% (inactive).
With Clc1nc(Cl)c2ncn(-c3ccccc3)c2n1 the growth was 73.3% (inactive).
In the case of Nc1c2ccccc2nc2ccccc12 (tested in a mixture with another compound), the growth is reported as 22.6% (inactive).
In the case of CN(C)c1ccc2[nH]c3c(C(N)=O)cc(=O)c(=O)c=3oc2c1, the growth is reported as 100% (inactive).
In the case of O=c1[nH]c(=O)n(C2CC(O)C(CO)O2)cc1C(F)(F)F (stereo not given), the growth is reported as 86.6% (inactive).
In the case of COc1ccc2nccc(/C=C/c3ccnc4ccc(OC)cc34)c2c1, the growth is reported as 105% (inactive).
Cc1cc([N+](=O)[O-])c(C)cc1C(=O)O was tested, and the growth was 112% (inactive).
For O=C(NN(C(=O)c1ccccc1)c1cccs1)c1ccccc1, the growth was 112% (inactive).
In the case of Fc1ccc([C@@H]2CCNC[C@H]2COc2ccc3c(c2)OCO3)cc1, the growth is reported as 77.3% (inactive).
With OC(c1cc(C(F)(F)F)nc2c(C(F)(F)F)cccc12)C1CCCCN1 (stereo not given) the growth was 76.4% (inactive).
For Cc1cccc(Cl)c1NC(=O)c1ccc2nc(NC(=O)NC3CC(C)(C)NC(C)(C)C3)sc2c1, the growth was 94.5% (inactive).
With COc1cc(C2CC(c3ccc(C)cc3)=NN2C(C)=O)ccc1Oc1ccnc2cc(Cl)ccc12 (stereo not given) the growth was 63.3% (inactive).
For COC(=O)[C@]1(CCSC)N[C@H](c2cn(-c3ccccc3)nc2C)[C@@H]2C(=O)N(c3ccccc3)C(=O)[C@@H]21, the growth was 107% (inactive).
With Cc1ccc(C(C)C)cc1NC(=O)Nc1ccc([N+](=O)[O-])cc1 the growth was 15.6% (inactive).
For Nc1ccc2c3c(cccc13)-c1ccccc1-2, the growth was 87.4% (inactive).
In the case of Cc1ccccc1-c1cc(Cc2ccccc2O)c(=O)[nH]n1, the growth is reported as 67% (inactive).
O=C1C(=O)c2ccc(Br)cc2-c2cc(Br)ccc21 was tested, and the growth was 99.8% (inactive).
CCCCCCC(C)(O)c1ccccc1 (stereo not given) was tested, and the growth was 101% (inactive).
In the case of Nc1nc(SCC2(CCl)COC2)c2[nH]cnc2n1, the growth is reported as 107% (inactive).
COc1ccc2c(c1)C(=O)c1c-2c(OCCCN(C)C)nc2cc(Br)ccc12 was tested, and the growth was 61.8% (inactive).
For COC(=O)CCC1=C(C)C(C)=N/C1=C\c1[nH]c(-c2ccc[nH]2)cc1OC, the growth was 29.9% (inactive).
In the case of NNC(=O)C1CC2c3ccccc3C1c1ccccc12 (stereo not given), the growth is reported as 115% (inactive).
For Fc1ccc(-c2nnc(-c3c(-c4ccc(F)cc4)nc4ncccn34)o2)cc1, the growth was 108% (inactive).
With COc1ccc(CCN2CCCN3C2=Nc2ccccc2S3(=O)=O)cc1 the growth was 45% (inactive).
With Cc1nn(-c2ccccc2)c2c1oc(=O)c1cc(Cl)ccc12 the growth was 93.2% (inactive).
